This is an account of results in PubChem BioAssay (EPA / NIEHS).

As a reminder, the AC50 is the concentration giving half of the maximal activity seen.

Read-out in assay [1]: Plasminogen activator inhibitor-1 (PAI1), SERPINE1 (gene 5054)
Nature of the assay: BSK_KF3CT_PAI1: BioMAP Diversity Plus: KF3CT Assay for Plasminogen activator inhibitor-1 (PAI1) Biomarker Activity (AID 2284252). Conditions: primary human keratinocytes with fibroblasts. In short, it runs like this:
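Human primary keratinocyte/foreskin fibroblast co-culture was dosed with compound and sampled at 24 h. PAI-1 was quantified by ELISA, with activity fitted in the positive direction relative to DMSO vehicle as baseline.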

Read-out in assay [2]: Monocyte Chemoattractant Protein-1 (MCP1), CCL2 (gene 6347)
Put plainly: BSK_IMphg_MCP1: BioMAP Diversity Plus: IMphg Assay for Monocyte Chemoattractant Protein-1 (MCP1) Biomarker Activity (AID 2284253). Conditions: primary human endothelial cells with macrophages. In short, it runs like this: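 Human venular endothelial cells co-cultured with macrophages; MCP-1 measured by ELISA 24 hours post-dose and fitted against DMSO. Cytotoxicity monitored by SRB total-protein staining in parallel cultures.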

Read-out in assay [3]: Interleukin-8 (IL8), CXCL8 (gene 3576)
Put plainly: BSK_KF3CT_IL8: BioMAP Diversity Plus: KF3CT Assay for Interleukin-8 (IL8) Biomarker Activity (AID 2284254). Conditions: primary human keratinocytes with fibroblasts. Put shortly:
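ELISA detection of IL-8 from a human skin co-culture, keratinocytes with foreskin fibroblasts, at 24 h following chemical exposure, with gain of signal scored against DMSO controls.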

Read-out in assay [4]: Macrophage Inflammatory Protein-1 Alpha (MIP1a), CCL3 (gene 6348)
Nature of the assay: BSK_IMphg_MIP1a: BioMAP Diversity Plus: IMphg Assay for Macrophage Inflammatory Protein-1 Alpha (MIP1a) Biomarker Activity (AID 2284255). The note with it: primary human endothelial cells with macrophages. In short, it runs like this: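 Co-culture of human venular endothelial cells and macrophages exposed to compounds for 24 h; MIP-1a measured by ELISA relative to DMSO. Cytotoxicity assessed in parallel cultures by sulforhodamine B total-protein staining at 560 nm.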

Read-out in assay [5]: Plasminogen activator inhibitor-1 (PAI1), SERPINE1 (gene 5054)
Nature of the assay: BSK_MyoF_PAI1: BioMAP Diversity Plus: MyoF Assay for Plasminogen activator inhibitor-1 (PAI1) Biomarker Activity (AID 2284256). Conditions: primary human lung fibroblasts. Put shortly:
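Activity reflects increased PAI-1, determined by ELISA and compared with DMSO, in human lung fibroblasts treated for 24 h.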

Read-out in another assay: CD69, CD69 (gene 969)
Nature of the assay: BSK_IMphg_CD69: BioMAP Diversity Plus: IMphg Assay for CD69 Biomarker Activity (AID 2284257). The note with it: primary human endothelial cells with macrophages. In short, it runs like this:
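Human venular endothelial cells co-cultured with macrophages; CD69 quantified by ELISA 24 h after compound addition. Activity fitted in the positive direction relative to DMSO baseline; cytotoxicity tracked in parallel cultures via SRB total-protein staining.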

Read-out in assay [6]: Eotaxin 3, CCL26 (gene 10344)
Nature of the assay: BSK_BF4T_Eotaxin3: BioMAP Diversity Plus: BF4T Assay for Eotaxin 3 Biomarker Activity (AID 2284258). The note with it: primary human bronchial epithelial cells with fibroblasts. In short, it runs like this:
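Co-culture of human bronchial epithelial cells and dermal fibroblasts, exposed to chemicals for 24 h versus DMSO. Eotaxin-3 quantified by ELISA; cytotoxicity checked in parallel cultures by sulforhodamine B total-protein staining.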

Read-out in assay [7]: Monocyte Chemoattractant Protein-1 (MCP1), CCL2 (gene 6347)
Put plainly: BSK_BF4T_MCP1: BioMAP Diversity Plus: BF4T Assay for Monocyte Chemoattractant Protein-1 (MCP1) Biomarker Activity (AID 2284259). Conditions: primary human bronchial epithelial cells with fibroblasts. In short, it runs like this: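 Co-culture of bronchial epithelial cells and dermal fibroblasts dosed with chemical; MCP-1 measured by ELISA 24 h later. Activity fitted in positive direction versus DMSO; cytotoxicity checked by SRB staining in parallel cultures.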

Read-out in assay [8]: Intercellular Adhesion Molecule 1 (ICAM1), ICAM1 (gene 3383)
Put plainly: BSK_BF4T_ICAM1: BioMAP Diversity Plus: BF4T Assay for Intercellular Adhesion Molecule 1 (ICAM1) Biomarker Activity (AID 2284260). Conditions: primary human bronchial epithelial cells with fibroblasts. Put shortly: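 Co-culture of human bronchial epithelial cells and dermal fibroblasts exposed 24 h to chemical; cell-surface ICAM-1 quantified by ELISA. Parallel SRB total-protein staining assessed cytotoxicity; activity fitted relative to DMSO.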

Read-out in assay [9]: Interleukin-8 (IL8), CXCL8 (gene 3576)
Put plainly: BSK_MyoF_IL8: BioMAP Diversity Plus: MyoF Assay for Interleukin-8 (IL8) Biomarker Activity (AID 2284261). The note with it: primary human lung fibroblasts. In short, it runs like this:
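In this multiplexed primary-cell system, fibroblasts from human lung are treated with chemicals, and IL-8 is detected by ELISA at 24 h, with DMSO serving as the negative reference.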

Read-out in a further assay: CD90, THY1 (gene 7070)
Nature of the assay: BSK_BF4T_CD90: BioMAP Diversity Plus: BF4T Assay for CD90 Biomarker Activity (AID 2284262). Conditions: primary human bronchial epithelial cells with fibroblasts. Put shortly: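 Co-culture of human bronchial epithelial cells and dermal fibroblasts, 24 h compound exposure. Cell-surface CD90 measured by ELISA relative to DMSO; parallel SRB total-protein staining for cytotoxicity.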

Read-out in assay [10]: Interleukin-8 (IL8), CXCL8 (gene 3576)
Put plainly: BSK_BF4T_IL8: BioMAP Diversity Plus: BF4T Assay for Interleukin-8 (IL8) Biomarker Activity (AID 2284263). The note with it: primary human bronchial epithelial cells with fibroblasts. In short, it runs like this:
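Human bronchial epithelial cells with dermal fibroblasts co-culture; IL-8 measured by ELISA 24 hours after dosing, fitted vs DMSO. Cytotoxicity tracked in parallel cultures by SRB total-protein staining.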

Read-out in assay [11]: Interleukin-1 alpha (IL1a), IL1A (gene 3552)
Nature of the assay: BSK_BF4T_IL1a: BioMAP Diversity Plus: BF4T Assay for Interleukin-1 alpha (IL1a) Biomarker Activity (AID 2284264). Conditions: primary human bronchial epithelial cells with fibroblasts. In short, it runs like this:
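Human bronchial epithelial cells co-cultured with dermal fibroblasts, dosed and read at 24 h. Secreted/surface IL-1α quantified by ELISA; gain-of-signal fitted relative to DMSO baseline. Parallel SRB total-protein staining tracked cytotoxicity.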

Read-out in the next assay: Decorin, DCN (gene 1634)
Nature of the assay: BSK_MyoF_Decorin: BioMAP Diversity Plus: MyoF Assay for Decorin Biomarker Activity (AID 2284265). The note with it: primary human lung fibroblasts. In short, it runs like this: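 Lung fibroblast cultures, 24 h chemical exposure. Decorin by ELISA, positive fitting direction, DMSO baseline.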

Read-out in another assay: KRT18 (gene 3875)
Nature of the assay: BSK_BF4T_Keratin818: BioMAP Diversity Plus: BF4T Assay for Keratin 818 Biomarker Activity (AID 2284266). The note with it: primary human bronchial epithelial cells with fibroblasts. Put shortly:
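Co-culture of human bronchial epithelial cells and dermal fibroblasts, chemical exposure 24 h. Keratin 8/18 measured by ELISA; positive-direction fit vs DMSO. SRB total protein run in parallel cultures for cytotoxicity.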

Assay [12] is described as follows: BSK_MyoF_SRB: Viability Assessment in the BioMAP Diversity Plus: MyoF Assay (AID 2284267).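 Also: total protein by SRB absorbance in parallel cultures as cytotoxicity measure.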 Conditions: primary human lung fibroblasts. Put shortly:
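Human lung fibroblasts dosed with chemical and assessed 24 h later for overt cytotoxicity in parallel cultures. Total protein quantified by sulforhodamine B staining (0.1% SRB after 10% TCA fixation), read at 560 nm, analysed in positive direction versus DMSO baseline.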

Read-out in assay [13]: Matrix Metallopeptidase 1 (MMP1), MMP1 (gene 4312)
Nature of the assay: BSK_MyoF_MMP1: BioMAP Diversity Plus: MyoF Assay for Matrix Metallopeptidase 1 (MMP1) Biomarker Activity (AID 2284268). Conditions: primary human lung fibroblasts. Put shortly:
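MMP1 measured by ELISA 24 h after dosing primary human lung fibroblasts; cytotoxicity checked in parallel cultures by sulforhodamine B total-protein staining read at 560 nm.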

Read-out in assay [14]: TIMP metallopeptidase inhibitor 1 (TIMP1), TIMP1 (gene 7076)
Nature of the assay: BSK_MyoF_TIMP1: BioMAP Diversity Plus: MyoF Assay for TIMP metallopeptidase inhibitor 1 (TIMP1) Biomarker Activity (AID 2284269). Conditions: primary human lung fibroblasts. Put shortly: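 ELISA read-out of TIMP-1 from primary human lung fibroblast cultures 24 h after compound dosing; gain of signal relative to DMSO vehicle baseline defines activity.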

Read-out in assay [15]: Matrix Metallopeptidase 1 (MMP1), MMP1 (gene 4312)
Nature of the assay: BSK_BF4T_MMP1: BioMAP Diversity Plus: BF4T Assay for Matrix Metallopeptidase 1 (MMP1) Biomarker Activity (AID 2284270). Conditions: primary human bronchial epithelial cells with fibroblasts. Put shortly: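 Co-culture of human bronchial epithelial cells and dermal fibroblasts; MMP-1 levels measured by ELISA 24 hours after chemical dosing, relative to DMSO. Cytotoxicity checked in parallel cultures by SRB total-protein staining.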

Read-out in assay [16]: Matrix Metallopeptidase 3 (MMP3), MMP3 (gene 4314)
Put plainly: BSK_BF4T_MMP3: BioMAP Diversity Plus: BF4T Assay for Matrix Metallopeptidase 3 (MMP3) Biomarker Activity (AID 2284271). Conditions: primary human bronchial epithelial cells with fibroblasts. Put shortly: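 Co-culture of human bronchial epithelial cells and dermal fibroblasts dosed 24 h; MMP-3 measured by ELISA, positive-direction fit versus DMSO. Cytotoxicity tracked by SRB total-protein staining (560 nm) in parallel cultures.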

Several values for one entry are separate records, joined by “and”; a condition that tells them apart may be missing. Equal values may be shown once. Some compounds were tested as several samples or in several runs, with calls that do not always agree. Activity calls are given as the source filed them. The calls were made as follows: active = hit-call score of the fitted dose curve at least 0.9, where 1 is the maximum; inactive = score below 0.9.

As to `CCNS(=O)(=O)C(F)(F)C(F)(F)C(F)(F)C(F)(F)C(F)(F)C(F)(F)C(F)(F)C(F)(F)F`, the AC50 in assay [1] is 39.7 µM (active) and 39.3 µM (active); in assay [2], 41.4 µM (active) and 36.9 µM (active); in assay [4], 35 µM (active); in assay [5] it was 58.4 µM (active) and 51.1 µM (active); with CD69, CD69 (gene 969) it was 38.4 µM (active) and 39.2 µM (active); in assay [6], 7.65 µM (active) and 6.97 µM (active). In addition, the half-maximal activity concentration (AC50) in assay [7] is 18.6 µM (active) and 22.6 µM (active); in [8], 30 µM (active) and 25 µM (active); in [9], 41.5 µM (active) and 45.6 µM (active); in [11], 36.5 µM (active) and 44.4 µM (active); with Decorin, DCN (gene 1634) it was 40.9 µM (active) and 45.6 µM (active); in the assay with KRT18 (gene 3875) it was 15.3 µM (active) and 22.5 µM (active). In addition, the AC50 in assay [12] is 48.8 µM (active) and 50.9 µM (active); in [14] it was 38.9 µM (active) and 31.6 µM (active); in assay [15], 30 µM (active). The outcome is “inactive” in assay [3]; “inactive” in [4]; “inactive” in the assay with CD90, THY1 (gene 7070); “inactive” in assay [10]; “inactive” in assay [13]; “inactive” in assay [16].
